Where a name gives a salt, the structure may show the parent alone. ± gives the standard deviation of the averaged measurements.
How the values were obtained:
Experiment in all cases: growth (OD600 after 10 h); higher = more growth (less inhibition)
[1] = tested on: E. coli TESEC Alr+ wild-type control; conditions: compound 0.1 mM; raw OD600 reference: median of DMSO wells 0.241, cell-free background 0.041
Procedure: (§1)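 TESEC Mtb Alr E. coli, or the Alr+ wild-type control, in 384-well plates with Prestwick library compounds at 0.1 mM and 1% DMSO, across arabinose induction levels of 1E3 to 1E7 nM. Growth is read as OD600 after 10 h at 37 °C in triplicate biological replicates.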

E. coli TESEC Mtb Alr [2] = conditions: compound 0.1 mM
Procedure: as §1

E. coli TESEC Mtb Asd = conditions: compound 0.1 mM
Procedure: (§2)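 TESEC E. coli strains in which the native enzyme is deleted and replaced by arabinose-inducible Mtb Asd, DapB, CysH or TrpD, each grown in its selective medium. Strains were screened against the Prestwick library at 0.1 mM and 1% DMSO in 384-well format at low and high arabinose induction. Growth is read as OD600 after 10 h in triplicate.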

E. coli TESEC Mtb DapB = conditions: compound 0.1 mM
Procedure: as §2

E. coli TESEC Mtb Alr [3] = conditions: compound 0.1 mM; remark: listed apart in the source
Procedure: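 TESEC Mtb Alr E. coli (ΔaraC ΔtolC ΔentC Δalr ΔdadX, arabinose-inducible Mtb Alr) or the Alr+ wild-type control strain, grown in defined M9-fructose medium without D-alanine in 96-well plates with Prestwick library compounds at 0.1 mM and 1% DMSO. Low Alr induction is 0.1 µM arabinose and high induction is 10 mM arabinose.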

[4] = arabinose 1000 nM, raw OD600 reference: median of DMSO wells 0.294, cell-free background 0.041
[5] = arabinose 10000 nM, raw OD600 reference: median of DMSO wells 0.264, cell-free background 0.041
[6] = arabinose 100000 nM, raw OD600 reference: median of DMSO wells 0.201, cell-free background 0.041
[7] = arabinose 1000000 nM, raw OD600 reference: median of DMSO wells 0.193, cell-free background 0.041
[8] = arabinose 10000000 nM, raw OD600 reference: median of DMSO wells 0.146, cell-free background 0.041
[9] = arabinose induction (level): High, raw OD600 reference: median of DMSO wells 0.331, cell-free background 0.041
[10] = arabinose induction (level): Low, raw OD600 reference: median of DMSO wells 0.417, cell-free background 0.041
[11] = arabinose induction (level): High, raw OD600 reference: median of DMSO wells […], cell-free background 0.041
[12] = arabinose induction (level): Low, raw OD600 reference: median of DMSO wells 0.227, cell-free background 0.041
[13] = arabinose 100 nM, raw OD600 reference: median of DMSO wells 0.413, cell-free background 0.052
[14] = arabinose 10000000 nM, raw OD600 reference: median of DMSO wells […], cell-free background 0.052

Compound	growth [1]	growth (E. coli TESEC Mtb Alr [2]; [4])	growth (E. coli TESEC Mtb Alr [2]; [5])	growth (E. coli TESEC Mtb Alr [2]; [6])	growth (E. coli TESEC Mtb Alr [2]; [7])	growth (E. coli TESEC Mtb Alr [2]; [8])	growth (E. coli TESEC Mtb Asd; [9])	growth (E. coli TESEC Mtb Asd; [10])	growth (E. coli TESEC Mtb DapB; [11])	growth (E. coli TESEC Mtb DapB; [12])	growth (E. coli TESEC Mtb Alr [3]; [13])	growth (E. coli TESEC Mtb Alr [3]; [14])
CN(CCCN1c2ccccc2CCc2ccccc21)CC(=O)c1ccc(Cl)cc1 [Lofepramine]	0.133 ± 0.0019	0.199 ± 0.0064	0.127 ± 0.0072	0.194 ± 0.0099	0.0713 ± 0.0042	0.159 ± 0.0095	0.27 ± 0.062	0.196 ± 0.025	0.23 ± 0.064	0.227 ± 0.017	0.4242 ± 0.0042	0.202 ± 0.017
CC#C[C@]1(O)CC[C@H]2[C@@H]3CCC4=CC(=O)CCC4=C3[C@@H](c3ccc(N(C)C)cc3)C[C@@]21C [Mifepristone]	0.142 ± 0.0098	0.181 ± 0.013	0.207 ± 0.016	0.138 ± 0.0049	0.0733 ± 0.003	0.1374 ± 0.00076	0.241 ± 0.077	0.216 ± 0.015	0.199 ± 0.0078	0.236 ± 0.013	0.411 ± 0.009	0.116 ± 0.012
Clc1ccc(C(Cn2ccnc2)OCc2c(Cl)cccc2Cl)c(Cl)c1 (centres undefined) [Isoconazole]	0.0482 ± 0.00036	0.0445 ± 0.0043	0.247 ± 0.037	0.0465 ± 0.0023	0.105 ± 0.12	0.0545 ± 0.0038	0.152 ± 0.079	0.0562 ± 0.006	0.0672 ± 0.015	0.0666 ± 0.02	0.0651 ± 0.02	0.104 ± 0.075
CN1CCCC(n2nc(Cc3ccc(Cl)cc3)c3ccccc3c2=O)CC1 (centres undefined) [Azelastine HCl]	0.16 ± 0.0036	0.19 ± 0.011	0.172 ± 0.0055	0.193 ± 0.0073	0.105 ± 0.0015	0.1635 ± 0.00076	0.157 ± 0.025	0.241 ± 0.056	0.169 ± 0.0087	0.191 ± 0.011	0.409 ± 0.0069	0.312 ± 0.019
CC1COc2c(N3CCN(C)CC3)c(F)cc3c(=O)c(C(=O)O)cn1c23 (centres undefined) [Ofloxacin]	0.04363 ± 5.8e-05	0.0426 ± 0.00057	0.03877 ± 0.00015	0.0435 ± 0.0001	0.03957 ± 0.00029	0.044 ± 0.0001	0.0587 ± 0.0023	0.0597 ± 0.0025	0.0501 ± 0.0018	0.05347 ± 0.00015	0.0542 ± 0.0012	0.05103 ± 0.00031
CC1=C(/C=C/C(C)=C/C=C/C(C)=C/C(=O)O)C(C)(C)CCC1 [Retinoic acid]	0.281 ± 0.008	0.309 ± 0.012	0.262 ± 0.006	0.246 ± 0.0066	0.149 ± 0.006	0.162 ± 0.015	0.355 ± 0.11	0.41 ± 0.0091	0.186 ± 0.0028	0.2256 ± 0.00047	0.45 ± 0.0056	0.301 ± 0.013
Cc1c(C)c2c(c(C)c1O)CCC(C)(COc1ccc(CC3SC(=O)NC3=O)cc1)O2 (centres undefined) [Troglitazone]	0.0771 ± 0.022	0.108 ± 0.06	0.0436 ± 0.0028	0.16 ± 0.011	0.0474 ± 0.003	0.104 ± 0.016	0.0511 ± 0.00036	0.0536 ± 0.0033	0.08 ± 0.0038	0.126 ± 0.04	0.0885 ± 0.025	0.0573 ± 0.00085
CCCCc1cc2ccccc2c(OCCN(C)C)n1 [Dimethisoquin hydrochloride]	0.177 ± 0.0065	0.182 ± 0.0035	0.162 ± 0.0045	0.199 ± 0.0029	0.0689 ± 0.0025	0.1567 ± 0.0013	0.154 ± 0.0042	0.171 ± 0.015	0.167 ± 0.014	0.184 ± 0.012	0.3984 ± 0.0029	0.308 ± 0.011
Nc1nc(Cl)nc2c1ncn2[C@H]1C[C@H](O)[C@@H](CO)O1 [Cladribine]	0.263 ± 0.14	0.165 ± 0.0084	0.0701 ± 0.0033	0.118 ± 0.018	0.0623 ± 0.0011	0.07457 ± 0.00035	0.409 ± 0.08	0.217 ± 0.015	0.244 ± 0.046	0.209 ± 0.018	0.42 ± 0.0056	0.219 ± 0.031
Cc1cc2c(s1)Nc1ccccc1N=C2N1CCN(C)CC1 [Olanzapine]	0.207 ± 0.0059	0.286 ± 0.014	0.267 ± 0.0071	0.183 ± 0.015	0.158 ± 0.006	0.136 ± 0.0056	0.305 ± 0.043	0.457 ± 0.018	0.213 ± 0.029	0.249 ± 0.026	0.403 ± 0.014	0.319 ± 0.01
N=C(N)NC(=N)NCCc1ccccc1 [Phenformin hydrochloride]	0.2497 ± 0.002	0.279 ± 0.014	0.274 ± 0.0079	0.2 ± 0.02	0.186 ± 0.0089	0.137 ± 0.0039	0.378 ± 0.07	0.405 ± 0.067	0.203 ± 0.0056	0.211 ± 0.012	0.416 ± 0.0069	0.3729 ± 0.003
CO[C@@]1(NC(=O)C2SC(=C(C(N)=O)C(=O)O)S2)C(=O)N2C(C(=O)O)=C(CSc3nnnn3C)CS[C@@H]21 (some centres undefined) [Cefotetan]	0.03883 ± 0.00012	0.0383 ± 0.0011	0.04147 ± 0.00015	0.03763 ± 0.00032	0.0413 ± 0.00026	0.03917 ± 5.8e-05	0.0535 ± 0.0059	0.048 ± 0.0045	0.0527 ± 0.0035	0.0511 ± 0.01	0.0461 ± 0.00061	0.0531 ± 0.0051
CCOC(=O)O[C@]1(C(=O)OCCl)CC[C@H]2[C@@H]3CCC4=CC(=O)C=C[C@]4(C)[C@H]3[C@@H](O)C[C@@]21C [Loteprednol etabonate]	0.135 ± 0.003	0.167 ± 0.02	0.15 ± 0.0072	0.196 ± 0.028	0.114 ± 0.01	0.179 ± 0.0076	0.24 ± 0.019	0.26 ± 0.14	0.174 ± 0.027	0.233 ± 0.028	0.371 ± 0.017	0.219 ± 0.024
CC1=C(CC(=O)O)c2cc(F)ccc2/C1=C\c1ccc([S+](C)[O-])cc1 (centres undefined) [Sulindac]	0.166 ± 0.0055	0.206 ± 0.0077	0.181 ± 0.0019	0.125 ± 0.0091	0.0898 ± 0.0021	0.103 ± 0.0038	0.151 ± 0.018	0.243 ± 0.012	0.151 ± 0.013	0.196 ± 0.054	0.364 ± 0.063	0.11 ± 0.01
NC(=O)c1ccc[n+]([C@@H]2O[C@H](COP(=O)([O-])OP(=O)(O)OC[C@H]3O[C@@H](n4cnc5c(N)ncnc54)[C@H](O)[C@@H]3O)[C@@H](O)[C@H]2O)c1 [Nadide]	0.282 ± 0.006	0.363 ± 0.018	0.339 ± 0.0072	0.238 ± 0.031	0.245 ± 0.0026	0.175 ± 0.0086	0.428 ± 0.012	0.441 ± 0.0097	0.21 ± 0.0067	0.216 ± 0.02	0.415 ± 0.025	0.416 ± 0.0063
O=C(O)c1cccnc1Nc1cccc(C(F)(F)F)c1 [Niflumic acid]	0.113 ± 0.0057	0.0693 ± 0.0078	0.0488 ± 0.00046	0.145 ± 0.002	0.06687 ± 0.00065	0.099 ± 0.0016	0.15 ± 0.022	0.16 ± 0.018	0.172 ± 0.0053	0.209 ± 0.022	0.244 ± 0.066	0.0999 ± 0.0073
Clc1ccc(Cn2c(CN3CCCC3)nc3ccccc32)cc1 [Clemizole hydrochloride]	0.151 ± 0.0091	0.0807 ± 0.029	0.0496 ± 0.00062	0.106 ± 0.049	0.0465 ± 0.0005	0.06017 ± 0.00057	0.174 ± 0.038	0.135 ± 0.0075	0.156 ± 0.027	0.212 ± 0.079	0.406 ± 0.011	0.185 ± 0.055

— the supplement of paper PMC9262897, “Low-cost anti-mycobacterial drug discovery using engineered E. coli” (Nature Communications, 2022)
